Bioassay records from PubChem.
Pin1 inh: human Pin1 inhibition; Pin1 FP peptide displacement, HiFluor488, 10 min; Q13526; 0.009% of 390,000 active; AID 504891; Potency, µM (series often up to 115 µM), for inactives: at the highest dose activity, negative = inhibition, actives largely listed as inhibitors; active = well fitted inhibition curve with a large enough effect in the polarisation, with a control signal flat, not every such curve was filed as active; inconclusive = small, poorly fitted or top-dose-only effect, or effect the other way, or a change in a side signal; inactive = no such curve, though single readings can be large or run the other way; the % refers to the polarisation; also: potency is read from the fitted curve at half-maximal effect
KCNH2 3.1 block: inhibitors of human KCNH2 3.1 potassium channel isoform | U2OS KCNH2 3.1, thallium flux FluxOr; hits give low values | activity change, % (tested at about 1.8 µM) | 0.95% of 340,000 active;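 active = maximum activity change below -70%; inconclusive = maximum activity change from -70% to -50%; inactive = maximum activity change above -50%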;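 also: thallium influx rate constant from kinetic fluorescence after stimulation buffer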
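FluxOr-based Tl+ influx in U2OS cells transduced with KCNH2 3.1 virus; rate constants normalized to DMSO controls.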
GCN5L2 inh: GCN5L2 (KAT2A) acetyltransferase inhibition. 0.21% of 390,000 active. Potency, µM (top dose mostly 58.9 µM), for the others: at the highest dose activity change, negative = inhibition, most hits filed as inhibitors. GCN5L2 HAT assay, ThioGlo1 CoA-SH fluorescence; also: potency is read from the fitted curve at half-maximal effect
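Free CoA generated was detected with ThioGlo1 (50uM) fluorescence at Ex340nm/Em540nm, read immediately and after 20 min at room temperature. Enzyme, 20 nM in HEPES pH 7.5 buffer, saw compounds 15 min before adding 75uM H3(1-25) peptide and 70uM acetyl-CoA.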
RGS4 inh: inhibitors of human regulator of G protein signaling 4; P49798; Transcreener GDP fluorescence polarization, RGS4-accelerated GTP hydrolysis; 0.039% of 390,000 active; Potency, µM (highest dose often 114 µM), without a hit: top-dose activity change, negative = inhibition, most hits filed as inhibitors; also: potency is read from the fitted curve at half-maximal effect; nearly all actives have a fitted effect of over 75% in size
Target sequence (P49798 whole entry, looked up): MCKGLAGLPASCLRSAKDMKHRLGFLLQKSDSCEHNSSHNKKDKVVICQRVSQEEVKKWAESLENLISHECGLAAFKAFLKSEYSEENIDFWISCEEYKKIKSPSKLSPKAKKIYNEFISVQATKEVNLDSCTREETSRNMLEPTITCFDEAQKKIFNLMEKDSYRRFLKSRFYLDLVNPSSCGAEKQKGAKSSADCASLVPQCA
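MLSMR compounds (23 nl, pin-transferred) preincubated 10 min at room temperature with a 500nM (2x) first reagent, then RGS4 at 900nM (2x) plus Transcreener GDP mix added; fluorescence polarization (620/688 nm) read before and after 90 min at 30 °C.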
hERG WT inh: inhibitors of human wildtype KCNH2 potassium channel. Q12809. U2OS, BacMam KCNH2, thallium flux FluxOr; hits give low values. 0.37% of 340,000 active. activity change, % at 1.84 µM;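 active = maximum activity change below -70%; inconclusive = maximum activity change between -70% and -50%; inactive = maximum activity change above -50%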
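U2OS cells were transduced with wild-type KCNH2 virus (2.03 x 10^8 / mL) for 4 h at room temperature, then cultured overnight at 37 C. Thallium flux was read with FluxOr dye. Rate constants were normalized to DMSO controls.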
PGK inhibitor: inhibitors of T. brucei phosphoglycerate kinase; PGK/GAPDH coupled, Kinase-Glo luminescence, 60 min; P07378; 0.043% of 380,000 active; Potency, µM (series often up to 57.5 µM), for inactives: at the highest dose activity change, negative = inhibition, actives largely listed as inhibitors; AID 602233; also: potency is read from the fitted curve at half-maximal effect; nearly all actives have a fitted effect of over 60% in size
Target sequence (P07378 whole entry, looked up): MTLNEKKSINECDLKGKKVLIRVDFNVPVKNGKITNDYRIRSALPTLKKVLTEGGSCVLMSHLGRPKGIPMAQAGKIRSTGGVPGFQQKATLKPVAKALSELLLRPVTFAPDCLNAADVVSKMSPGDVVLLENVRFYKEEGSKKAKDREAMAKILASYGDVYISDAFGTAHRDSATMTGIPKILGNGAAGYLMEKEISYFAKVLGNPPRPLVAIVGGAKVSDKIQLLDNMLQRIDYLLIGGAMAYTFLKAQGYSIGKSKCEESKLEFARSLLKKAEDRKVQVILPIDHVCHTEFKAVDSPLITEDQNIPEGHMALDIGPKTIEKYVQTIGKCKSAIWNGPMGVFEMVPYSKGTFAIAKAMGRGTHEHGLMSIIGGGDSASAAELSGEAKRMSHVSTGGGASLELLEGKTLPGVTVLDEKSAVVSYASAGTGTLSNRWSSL
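Recombinant glycosomal PGK reaction used 1,3-bisphosphoglycerate generated in-well by GAPDH (100nM final) in 100mM TEA pH 7.6, 5mM MgCl2, 0.01% Tween-20. After 60 minutes at room temperature, ATP was read by Kinase-Glo Plus luminescence end-point.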
Active calls of the source: *; i = inactive; u = inconclusive; x = no result shown; ! = a repeat was not active; [ ] = another dose, or the depositor's remark. Only some compounds are listed: those with a hit (about 1.2% of all), similar ones and a draw of the others. Unless noted, calls follow the shape of the dose curve; as a rule, active = well fitted curve in the direction sought with a large enough effect; inconclusive = small, poorly fitted or top-dose-only effect, or another doubt; inactive = no such curve, though single readings can be large; an effect the other way counts as inactive or inconclusive. % is scaled to controls: 0 for no effect and ±100 for the full control effect.

SMILES | Pin1 inh | KCNH2 3.1 block | GCN5L2 inh | RGS4 inh | hERG WT inh | PGK inhibitor
Cc1ccc(C(=O)N/C(=C\c2ccc(C(C)C)cc2)C(=O)NCCCN2CCOCC2)cc1 | 3% | 12 | -4% | 10% | -20 | 1%
CN(C)c1ccc(N=Nc2ccc(C(=O)O)cc2)cc1 | u | 18 | -19% | u | -8 | -13%
COc1ccc(NC(=O)CN2C(=O)C(C)(C)c3cc(S(=O)(=O)N4CCCCC4)ccc32)cc1Cl | 13% | x | -7% | -43% | x | -5%
CC(=O)N1CCN(c2ccccc2NC(=O)c2cc(Br)ccc2Cl)CC1 | 0% | -19 | -10% | -14% | -1 | i
COc1ccc(N(CC(C)C)S(=O)(=O)c2nnc(NC(=O)c3ccco3)s2)cc1 | -5% | 16 | 1µM*! | -11%[56.9 µM] | 0 | -4%
CCc1cc2c(cc3c(=O)n(CC(=O)N4CCN(c5cccc(C)c5C)CC4)nc(CC)n32)s1 | 9% | x | -1% | 20% | x | 8%
O=S(=O)(N/N=C1\CC(c2ccccc2)Oc2ccccc21)c1ccccc1 (configuration not stated) | u | -4 | -26% | 9% | -11 | -8%
CCc1ccccc1NC(=O)N1CC(C)Sc2ccccc21 (configuration not stated) | 0% | x | -9% | -22% | x | -6%
Cc1ccccc1NC1=CC(=O)CC(C)(C)C1 | -1% | -5 | 2% | 21% | -8 | 5%
COC(=O)Cn1cnc(C(=O)Nc2ccc(C)c(C)c2)n1 | 5% | -73* | 1% | 1% | -5 | 9%
CCOCCn1ccc2c(OCC(=O)Nc3cccc(F)c3)cccc2c1=O | -10% | x | 0% | -6% | x | -5%
CN(C)c1ccc(O)c2c1CC1CC3C(N(C)C)C(=O)C(C(N)=O)=C(O)[C@@]3(O)C(=O)C1=C2O (some centres not stated) | 2% | 4 | x | -18% | 7 | 1%
O=C(Cn1ncn2c(cc3sccc32)c1=O)NC1CCCC1 | -7% | -77* | -7% | 13% | 18 | -4%
COC(=O)c1ccc(OC)c(CN2C(=O)N(c3ccc(C(C)=O)cc3)S(=O)(=O)c3ccccc32)c1 | 12% | x | -7% | -30% | x | i
COC(=O)c1cc(F)c(S(=O)(=O)N2CCN(S(=O)(=O)c3ccc4c(c3)OCCO4)CC2)cc1F | -4% | x | x | x | x | x
COc1ccc(Cn2c(C(=O)O)c(CNCc3ccc(SC)cc3)c3ccc(OC)cc32)cc1 | 11% | x | -9% | -17% | x | 11%
CCOC(=O)/C=C(C)/C=C/C=C(C)/C=C/c1c(C)cc(OC)c(C)c1C | x | x | -10% | x | x | x
COc1ccccc1Nc1nc(N)nc(CN2CCN(c3ccccc3F)CC2)n1 | 2% | -19 | -1% | 10% | 21 | 4%
CCCOCCOC(=O)C1=C(C)NC(=O)NC1c1cc(Cl)c(O)c(OC)c1 (configuration not stated) | -1% | -72* | -2% | 11% | -6 | 5%
Cc1cc(-c2ccccc2)nc(=O)[nH]1 | 10% | -192* | 2% | -10% | -167* | 0%
O=C1CCN(Cc2ccc(O)cc2)CCN1[C@H](CO)c1ccccc1 | -15% | -118* | -6% | -31% | -3 | 6%
O=C(c1ccccc1)c1ccc(OCCOCCN2CCN(Cc3ccccc3)CC2)cc1 | -1% | -10 | -7% | 5% | -140* | -6%
COc1ccc(CNCCC(c2ccccc2)c2ccc3c(c2)OCO3)cc1 (configuration not stated) | -3% | -81* | 1% | -16% | -24 | 0%
O=C(CCCNC(=O)/C(=C/c1ccc(F)cc1)NC(=O)c1ccccc1)OCc1ccccc1 | -1% | -1 | -17% | 14% | -138* | -1%
CCC(=O)Nc1nonc1-c1nc2ccccc2n1Cc1cccc2ccccc12 | 50% | -85* | -1% | -20% | -16 | -2%
SMILES | Pin1 inh | KCNH2 3.1 block | GCN5L2 inh | RGS4 inh | hERG WT inh | PGK inhibitor
COc1ccc(NC(=O)CSc2oc(-c3cccs3)nc2S(=O)(=O)c2ccc(Br)cc2)c(OC)c1 | 10% | x | -1% | -42% | x | -7%
CCOc1ccc(-c2nonc2NC(=O)COc2ccccc2)cc1 | u | x | -10% | 0% | x | 16%
Cc1cc(C)c(O)c(-c2n[nH]c3c2C(c2cccc(O)c2)N(Cc2ccco2)C3=O)c1 (configuration not stated) | 4% | 0 | u | 0%[11.4 µM] | -91* | i
COc1ccc(NC(=O)CN2CCN(CC(=O)Nc3cc(OC)cc(OC)c3)CC2)cc1 | 1% | -81* | -18% | 35% | -26 | 4%
CCc1ccc2nc(N(CCCN(C)C)C(=O)c3ccc(S(=O)(=O)N(C)C4CCCCC4)cc3)sc2c1 | u | -72* | -19% | -9% | -45 | 3%
CCCN1CCC(=O)N([C@H](CSc2ccc(C)cc2)Cc2ccccc2)CC1 | -4% | -101* | 27% | 9% | 17 | i
C=CCn1c2[n+](c3ccccc3c1=O)CCCCC2 | 3% | -113* | -11% | -19% | 12 | 1%
Cc1cc(C)cc(NC(=O)Cc2ccc(NC3=NC4CS(=O)(=O)CC4S3)cc2)c1 (configuration not stated) | u | 8 | u | 4% | 1 | 1%
Cc1nn2c(N3CCCC3)c3c(nc2c1-c1ccccc1)CCC3 | 19% | 3 | -12% | -30% | 6 | 6%
O=C1c2[nH]nc(-c3ccccc3O)c2C(c2cccc(Cl)c2)N1CC1CCCO1 (configuration not stated) | 8% | -191* | -5% | u | -137* | 4%
COc1cc(CCCN2C(=S)NC[C@@H]2c2ccccc2)cc(OC)c1OC | 0% | -94* | 10% | -9% | 1 | i
Cc1ccc(S(=O)(=O)N/N=C2/CC(c3ccccc3)Oc3ccccc32)cc1 (configuration not stated) | 14% | -110* | -12% | 6% | -5 | -5%
COc1ccc(NC(=O)c2oc3ccccc3c2NC(=O)Cc2ccc(F)cc2)c(OC)c1 | -13% | x | 1% | -11% | x | i
C=CC[C@@H](CC(=O)N[C@@H](CO)Cc1ccccc1)C(=O)N[C@H](COC(=O)[C@@H](CC=C)Cc1ccc(F)cc1)Cc1c[nH]c2ccccc12 | -3% | -6 | -3% | -2% | 7 | -6%
Cc1ccc(C)c(S(=O)(=O)N2CCN(C(=O)Cc3c(F)cccc3Cl)CC2)c1 | -4% | -78* | -3% | -25% | 1 | -2%
O=C(c1cnn(-c2cccc(F)c2)c1-n1cccc1)N1CCN(c2ccccc2F)CC1 | -5% | x | -3% | -11% | x | -2%
COc1ccc(CCNC(=O)c2ccc3c(c2)N(Cc2ccc(Cl)cc2)C(=O)c2ccccc2S3)cc1OC | 14% | x | -3% | -18% | x | -4%
Cc1cc(S(=O)(=O)Nc2cccnc2)c(C)s1 | -7% | -72* | -5% | -33% | 3 | -2%
